# Sampled rows, rich in hits. Any-hit rate of the full collection: about 1.7%.
# MIN6 prolif-1 = MIN6 beta-cell proliferation induction. MIN6 cells proliferation, ATPlite luminescence, 48 h; cells starved in 0.2% serum; 100% = growth in 10% serum. proliferation, % at 10 µM. 330,000 tested, 0.29% active;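 active means compounds whose signal lies at least 3.5 SD above the mean of all wells on their plate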;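 further: 0% = DMSO-treated cells in low-serum medium and 100% = 10% serum control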
# H9c2 TAG inh = inhibitors of triacylglycerol accumulation; inhibition, % at 12.5 µM; AID 651582; H9c2 cells, Nile Red lipid (TAG) fluorescence; cells loaded with 200 µM oleic acid; 230,000 tested, 0.66% active;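 active means pattern-corrected inhibition of lipid staining of at least 50% with the nuclear-stain viability signal not falling by more than 50%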;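 further: 0% = DMSO wells and 100% = triacsin C control wells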
# CHT inh = inhibits the human high affinity choline transporter. CHT-expressing cells, membrane potential dye, choline response; stronger effect = lower value. B-score at 10 µM. 310,000 tested, 0.86% active;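 active means B-score over 3 SD under the library average, and starting fluorescence ratio not unusually high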;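 further: choline stimulus applied at its EC90 after an EC20 pre-addition; B-score computed on integrated fluorescence ratio after choline addition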
# Target sequence (Q9GZV3 whole entry, looked up): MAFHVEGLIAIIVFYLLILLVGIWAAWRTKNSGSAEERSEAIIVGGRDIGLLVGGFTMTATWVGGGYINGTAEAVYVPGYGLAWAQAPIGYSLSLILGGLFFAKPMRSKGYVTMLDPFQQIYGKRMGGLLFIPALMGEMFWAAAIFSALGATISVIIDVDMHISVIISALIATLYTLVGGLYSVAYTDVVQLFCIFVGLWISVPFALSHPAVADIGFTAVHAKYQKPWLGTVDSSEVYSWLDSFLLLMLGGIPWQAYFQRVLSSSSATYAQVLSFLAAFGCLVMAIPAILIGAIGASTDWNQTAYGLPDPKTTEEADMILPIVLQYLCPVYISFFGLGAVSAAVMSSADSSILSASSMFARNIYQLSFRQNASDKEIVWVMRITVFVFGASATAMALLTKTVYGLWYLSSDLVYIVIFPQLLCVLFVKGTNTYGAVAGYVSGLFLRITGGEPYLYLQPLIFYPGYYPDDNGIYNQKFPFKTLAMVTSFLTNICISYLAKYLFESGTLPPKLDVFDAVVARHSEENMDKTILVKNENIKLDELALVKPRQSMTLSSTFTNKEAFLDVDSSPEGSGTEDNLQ
# CHT allo act = allosteric activators of human choline transporter CHT; B-score at 10 µM; CHT-expressing cells, membrane potential dye, choline EC20; stronger effect = higher value; LV-AA mutant CHT in HEK293 cells; AID 488977; 310,000 tested, 0.49% active; Q9GZV3;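 active means initial fluorescence not abnormally high and integrated response B-score, plate-corrected, over 3 SD above library mean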
# MIN6 prolif-2 = confirmation of inducers of beta-cell replication in MIN6 cells | AID 463095 | MIN6 beta-cell proliferation, ATPlite luminescence, 48 h; cells kept in 0.2% serum; scaled between 0.2% and 10% serum | shares compounds with MIN6 prolif-1 | 920 tested, under 10 active | proliferation increase, % at 50 µM;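 active means proliferation increase above 40% at any of the four tested concentrations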
# The depositor's hits bear a star; i = inactive; x = not tested or not shown.
SMILES,MIN6 prolif-1,H9c2 TAG inh,CHT inh,CHT allo act,MIN6 prolif-2
COc1cc(-c2nnc(CSc3nnc(Nc4ccc(Oc5ccccc5)cc4)s3)o2)cc(OC)c1OC,0,3,i,i,x
CCN1CCN(Cc2ccc(NC(=O)c3cc(NC(=O)c4cnn(-c5ccccc5)c4N)cc(OC)c3)cc2C(F)(F)F)CC1,-9,37,i,i,x
O=C(NCCCN1CCOCC1)NC1CCCCC1,-1,-14,i,i,x
CCCc1nc2ccccc2c(=O)n1-c1ccc(C(=O)OCC)cc1,0,-1,i,i,x
COC(=O)c1ccc(NC(=O)c2cc(-c3ccccn3)nc3ccccc23)cc1,7.5*,-10,i,i,2
CC(=O)OCC1=C(C(=O)OC(C)(C)C)N2C(=O)[C@@H](NC(=O)Cc3ccccc3)[C@H]2SC1,x,2,x,x,x
CCc1nc(N)c(C#N)c(-c2ccco2)c1C,7.1*,x,i,i,4
O=C(Nc1ccc(F)cc1)c1ccccc1NS(=O)(=O)N1CCCC1,8.5*,-5,i,i,-6
CCCS(=O)(=O)NC(=O)C1(C)CCN(C(=O)c2cccc(OC(F)(F)F)c2)C1 (centres undefined),x,12,x,x,x
COc1ccccc1NC(=O)OCC#CCOC(=O)Nc1ccccc1OC,-4,x,i,i,x
CC(C)Cn1nc(NC(=O)c2ccco2)c2cc3ccccc3nc21,6.8*,4,i,i,-2
CCOc1ccc(NC(=O)CN2CCC(n3cnc4cc(F)ccc43)CC2)cc1,-3,x,i,i,x
Cc1cccc(C)c1NC(=O)c1nc(S(=O)(=O)Cc2ccccc2)ncc1Cl,-7,x,i,i,x
COCCNC(=O)c1ccc(C)cc1C,7.9*,18,i,i,1
Cc1ccc(F)cc1NC(=O)CSc1nc(Nc2ccccc2)nc(N2CCOCC2)n1,-6,43,i,i,x
COc1ccc(-c2csc(NC(=O)CCN3C(=O)C4CC=CCC4C3=O)n2)cc1OC (centres undefined),13*,18,i,i,-4
CCOC(=O)COc1cc2oc(=O)cc(C)c2cc1[N+](=O)[O-],-2,6,i,i,x
CCCCn1c(=O)[nH]c(=O)c2c1nc(CN1C(=O)c3ccccc3S1(=O)=O)n2CCC,-1,x,i,i,x
C/C(=N/Nc1ncc(C(F)(F)F)cc1Cl)c1ccncc1,7.8*,x,i,i,-3
CCC(=O)c1ccc(OCC(=O)OC(C)C(=O)N2CCc3ccccc32)cc1 (centres undefined),2,-15,i,i,x
CC(OC(=O)CN1C(=O)c2ccccc2C1=O)C(=O)NC1CCCCC1 (centres undefined),1,x,i,i,x
O=C(OCc1ccc([N+](=O)[O-])cc1)c1cc([N+](=O)[O-])ccc1N1CCOCC1,-4,2,i,i,x
CC(C)(CN1CCc2ccccc2C1)NS(=O)(=O)c1ccccc1,7.7*,-7,i,i,-6
COCC(C)n1c(SCC(=O)Nc2oc(C)c3c(C)n[nH]c(=O)c23)nc2ccccc2c1=O (centres undefined),0,-7,i,i,x
NC(=O)C1CCN(CC(=O)Nc2ccccc2Sc2ccccc2)CC1,7.1*,x,i,i,-3
SMILES,MIN6 prolif-1,H9c2 TAG inh,CHT inh,CHT allo act,MIN6 prolif-2
COCCn1c(-c2ccc3ccccc3c2)nc2c1c(=O)[nH]c(=O)n2CC(C)C,9.0*,x,i,i,-6
Cc1cccc(S(=O)(=O)Nc2nc3ccccc3nc2Nc2cccc(C(=O)O)c2)c1,6.6*,x,i,i,-5
CC1CN(Cc2ccccc2)c2ccccc2NC1=S (centres undefined),0.0*,x,i,i,-6
COc1cccc(CNC(=O)CSCc2cnn(-c3ccccc3)c2-n2cccc2)c1,-3,14,i,i,x
CC(C)=C(C#N)c1nc2ccccc2s1,1,x,i,i,x
Cc1c(OC(C)C(=O)NCc2ccccn2)ccc2c3c(c(=O)oc12)CCC3 (centres undefined),1,x,i,i,x
COc1ccc(-c2nc3c(c(SCC(=O)N4CCCC4)n2)COC(C)(C)C3)cc1,11*,24,i,i,-5
CCOc1ccccc1Nc1cc2n(c(=O)n1)CCc1cc(OC)c(OC)cc1-2,12*,x,i,i,-1
O=C(NCCN1CCOCC1)c1ccc2c(c1)N(Cc1ccccc1F)C(=O)c1ccccc1S2(=O)=O,1,x,i,i,x
COc1cc(/C(C)=N/NC(=O)c2nnn(-c3nonc3N)c2-c2cccs2)ccc1O,4.6*,x,i,i,-4
Nc1nc(Nc2ccc(Cl)cc2)nc(NCCO)c1[N+](=O)[O-],15*,13,i,i,4
COc1ccc(-c2csc3ncnc(N4CCN(C(=O)c5ccco5)CC4)c23)cc1,11*,-1,i,i,-5
CC(C)Cc1nnc(NC(=O)C2CCCN(C(=O)c3ccc(Cl)cc3)C2)s1 (centres undefined),x,-6,x,x,x
Cc1ccsc1C(=O)NCc1ccc(F)cc1,-1,x,i,i,x
CSc1ccccc1NC(=O)CN(Cc1ccc(Cl)cc1)S(C)(=O)=O,5.0*,x,i,i,-6
Cc1cc(C(=O)OCC(=O)NCCN2C(=O)CSC2=O)ccc1[N+](=O)[O-],9.7*,0,x,x,3
O=C(CSc1nc2ccccc2n1CCc1ccccc1)c1ccc(O)c(O)c1,x,10,x,x,x
Cc1[nH]n(-c2nc(-c3ccccc3)cc(=O)[nH]2)c(=O)c1CCO,9.6*,3,i,i,0
CCN1CC=C2C(C1)C(c1ccc(Cl)s1)C(C#N)=C(N)C2(C#N)C#N (centres undefined),x,-8,i,i,x
CCOC(=O)C1CCN(C(=O)c2cc3c(-c4ccc(OC)c(OC)c4)nn(C)c3s2)CC1,12*,9,i,i,-4
CC(C)NC(=O)Nc1nnc([C@@H]2C[C@H](O)[C@@H](CO)O2)s1,x,9,x,x,x
COc1cc2c(cc1OC)CN(C(=O)CCNC(=O)c1ccccc1Cl)CC2,-2,4,x,x,x
COc1ccccc1NC(=O)N1CCN(c2ccccc2F)CC1,7.3*,6,i,i,0
Cc1ccc(N(CC(=O)NC2CCCC2)C(=O)CCC(=O)Nc2nccs2)c(C)c1,21*,x,i,i,-1
COc1ccc(-c2nn3c(C4CCCCC4)nnc3s2)cc1OC,9.1*,x,i,i,-6
SMILES,MIN6 prolif-1,H9c2 TAG inh,CHT inh,CHT allo act,MIN6 prolif-2
CC(C)CNC(=O)C1(C)CCCN1C(=O)c1cccnc1Oc1ccccc1 (centres undefined),x,3,x,x,x
CC(C)(C)NC(=S)N1CCC(C(=O)c2ccc(Cl)cc2)CC1,0,0,i,i,x
CNC(=S)N/N=C/c1ccc(OCC(=O)Nc2c(C)cc(C)cc2C)c(OC)c1,0.0*,10,i,i,-1
CC1(C)Cc2cccc(OCC(=O)OCC(=O)Nc3cccc(S(N)(=O)=O)c3)c2O1,0,13,i,i,x
COc1ccc(-c2n[nH]c(=S)n2C2CCCCC2)cc1,7.6*,3,i,i,-4
CNC(C)C#Cc1c(-c2cc(OC)c(OC)c(OC)c2)noc1C (centres undefined),-2,12,i,i,x

# Screening data (PubChem)
